# SARS PLP yeast – SARS-CoV PLP inhibition in yeast | S. cerevisiae expressing SARS-CoV PLpro, growth rescue | Potency, µM (highest dose often 32.9 µM), for inactives: at the top dose activity, positive = growth rescue, most hits filed as activators | actives 0.19% (n = 330,000); also: potency is read from the fitted curve at half-maximal effect; 0% is about no effect; nearly all actives have a fitted effect of over 55% in size
# Pf growth 48h – inhibits P. falciparum growth in the first generation, 48 h; P. falciparum luciferase growth in erythrocytes, 48 h; Potency, µM (highest dose often 28.7 µM), inactives show at the highest dose activity change, negative = inhibition, hits mostly inhibitors; actives 5.9% (n = 310,000); AID 504832; active = well fitted inhibition curve with a large enough effect; inconclusive = small, poorly fitted or top-dose-only effect, or another doubt; inactive = no such curve, though single readings can be large or run the other way; also: potency is read from the fitted curve at half-maximal effect; % is scaled to controls: 0 for no effect and ±100 for the full control effect
#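 Here the parasites carry a stable luciferase gene and grow inside erythrocytes in Albumax-based RPMI medium with compound for one erythrocytic cycle. Activity is scored as loss of luminescent signal.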
# NS1 function inh – inhibitors of influenza NS1 protein function. Potency, µM (series often up to 46.1 µM), for inactives: at the highest dose activity, positive = more growth. actives 0.4% (n = 270,000); also: potency is read from the fitted curve at half-maximal effect; actives are rising curves; nearly all actives have a fitted effect of over 50% in size
#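 OD600 was taken as the measure of yeast growth restored by compound in an NS1-expressing S. cerevisiae strain. Cells had been washed out of glucose medium and diluted 1:100 into galactose -URA medium, pH 6.0.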
# RE007 growth inh – less growth of the S. pombe RE007 Vpr strain. S. pombe RE007 Vpr strain, BacTiter-Glo ATP luminescence, 24 h. Potency, µM (top dose mostly 92.2 µM), without a hit: top-dose activity change, negative = less growth, hits mostly inhibitors. actives 0.21% (n = 360,000); active = well fitted falling curve with a large enough effect; inconclusive = small, poorly fitted or top-dose-only effect; inactive = no such curve, though single readings can be large or run the other way; also: potency is read from the fitted curve at half-maximal effect; % is scaled to controls: 0 for no effect and ±100 for the full control effect; nearly all actives have a fitted effect of over 50% in size
#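 Fission yeast strain RE007, carrying one chromosomally integrated HIV-1 vpr copy, was seeded at OD 0.01 in PMG+AL medium with 23 nL pinned compound. After 24 h at 30 °C and 99% humidity, viability was read by BacTiter-Glo luminescence.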
# Pf growth 96h – P. falciparum growth inhibition at 96 hours | Potency, µM (highest dose often 28.7 µM), without a hit: at the highest dose activity change, negative = inhibition, actives largely listed as inhibitors | AID 504834 | actives 6.9% (n = 320,000) | P. falciparum luciferase reporter growth, 96 h; active = well fitted inhibition curve with a large enough effect; inconclusive = small, poorly fitted or top-dose-only effect, or another doubt; inactive = no such curve, though single readings can be large or run the other way; also: potency is read from the fitted curve at half-maximal effect; % is scaled to controls: 0 for no effect and ±100 for the full control effect
#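 Two-generation exposure (96 h) targets delayed-death phenotype. Reporter parasites carrying integrated firefly luciferase, in red cells at 2% hematocrit and 0.05% parasitemia final, kept at 37 C, 5% CO2; luminescence loss indicates inhibition.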
# Flu NS1 inh – influenza NS1 function inhibition validation; shares compounds with NS1 function inh; influenza NS1 function cell assay, 15-point titration; activity change, negative = inhibition, % at 32.9 µM; 1,400 tested, under 10 active; AID 492980; also: 0% is about no effect
# Flu PR8 replic – influenza virus titer reduction, NS1 project; shares compounds with NS1 function inh; MDCK infected influenza A/PR/8/34, virus titer TCID50; active compounds read low; virus titer (log TCID50), log10 TCID50 at 5 µM; actives 30% (n = 95); AID 504647; call rule not given here
# Starred values were filed as active, the others as inactive; ? = inconclusive; / = not tested or not shown; [ ] = remark or other dose. The list is not random: actives were taken first. Their share in the collection is about 9.5%. Unless noted, calls follow the shape of the full dose curve.
SMILES,SARS PLP yeast,Pf growth 48h,NS1 function inh,RE007 growth inh,Pf growth 96h,Flu NS1 inh,others
NC(=O)[C@H]1CC2(CC(c3cccc(NC(=O)[C@H]4CCC(=O)N4)c3)=NO2)CN1C(=O)c1cc([N+](=O)[O-])cc([N+](=O)[O-])c1 (stereo partly drawn),0.6%,32.9%,-4.5%,-4.2%,41.7%,/,
CC(C)NC(=O)C1CCCN(S(=O)(=O)c2cccs2)C1 (stereo not drawn),8.3%,54.4%,2.24µM*,8.4%,6.9%,-2.4,
CN(Cc1ccccc1C(F)(F)F)C(=O)C1CCC(=O)N(CC2CCCCC2)C1 (stereo not drawn),/,/,/,-16.1%,/,/,
Nc1[nH]c(=S)[nH]c(=O)c1N=Nc1c(Br)cc(S(N)(=O)=O)cc1Br,/,/,-0.1%,/,/,/,
CC(Oc1cccc(Cl)c1)C(=O)Nc1ccccc1C(=O)N1CCCCC1 (stereo not drawn),-3.8%,1.0%,/,9.0%,-23.0%,/,
CC1(Cc2ccc3ccccc3n2)C(=O)Nc2ccc(OC(F)(F)F)cc21 (stereo not drawn),/,/,/,-3.1%,/,/,
O=C(NNc1nc(-c2ccccc2)cs1)c1ccco1,-12.4%,11.7µM*,3.98µM*,27.6%,1.47µM*,10.8,
COc1ccccc1C(=O)NCCn1cc(SCC(=O)Nc2nnc(C)s2)c2ccccc21,5.2%,?,12.6µM*,5.5%,?,11.1,
Cc1ccc([C@@H]2[C@@H]3C(=O)N(c4ccccc4)C(=O)[C@@H]3[C@]3(C)C(=O)N(Cc4ccccc4)CC(=O)N23)o1,0.9%,?,-2.7%,-3.9%,1.6%,/,
COc1ccc(CCNC(=O)CSc2nc(N)c(C#N)c(-c3cccs3)c2C#N)cc1OC,-2.3%,?,4.47µM*,-10.8%,118.9%,9.0,
CCNC(=O)NC(=O)C(C)Sc1nc2cc(C(=O)OC)ccc2c(=O)n1-c1ccccc1 (stereo not drawn),3.3%,20.5%,4.9%,4.8%,78.5%,/,
CCOc1ccc(Br)cc1S(=O)(=O)NCc1ccc(S(N)(=O)=O)cc1,1.5%,-7.5%,1.1%,5.4%,-18.9%,/,
CC(C)(CN1CCCC1)NS(=O)(=O)c1ccc(Cl)cc1,-1.5%,-21.9%,?,-5.4%,4.1%,-0.5,
Cc1cc(=O)[nH]c(N2CCN(Cc3ccccc3)CC2)n1,0.0%,-16.2%,9.7%,-0.7%,237.3%,/,
Nc1ccc(-c2nc3cc(N)ccc3n2CCO)cc1,0.9%,12.6%,7.94µM*,12.9%,30.0%,2.2,
COc1ccc(CN2CCN(C(=O)CCC(=O)Nc3nnc(CC(C)C)s3)CC2)cc1F,15.2%,?,2.24µM*,12.8%,-1.5%,?,
Cc1nc(N)sc1-c1csc(Nc2ccccc2)n1,-2.5%,9.5%,16.1%,-27.2%,2.8%,/,
CN(C(=O)c1ccc(NC(=O)Cc2cccc(NC(=O)C3CCCN(C(=O)C4CCC4)C3)c2)cc1)C1CC1 (stereo not drawn),/,/,/,1.3%,/,/,
Cc1ccc(C(=O)N2CCN(C3c4cccc5cccc(c45)C3NS(=O)(=O)c3ccccc3)CC2)cc1 (stereo not drawn),-0.8%,2.08µM*,11.2µM*,31.6%,?,16.8,
COc1cc(/C=C\C(=O)NCc2ccc3c(c2)cc(C)n3C)cc(OC)c1OC,0.6%,11.7µM*,?,3.0%,7.38µM*,2.7,
CCCCCCCCCCCCCCCCCCCCCCO,/,3.7%,/,/,-10.0%,/,
NC(=O)Nn1c(CCC(=O)O)ccc1-c1ccc(F)cc1,?,4.4%,?,-6.8%,5.3%,9.2,
O=S(=O)(NN=C1CCCCCCC1)c1ccccc1,/,/,/,16.0%,/,/,
COc1cc(Cl)ccc1OCc1cc(C(=O)N2CCCCC2c2cccnc2)no1 (stereo not drawn),-48.5%,?,3.16µM*,-7.7%,?,?,
CC1CN(Cc2c(O)ccc3c(=O)c(-c4ccccc4Cl)coc23)CC(C)O1 (stereo not drawn),2.8%,/,-1.9%,-12.4%,?,/,
SMILES,SARS PLP yeast,Pf growth 48h,NS1 function inh,RE007 growth inh,Pf growth 96h,Flu NS1 inh,others
COC(=O)C1=C(C)OC(N)=C(C#N)C1c1c(C)nn(C)c1C (stereo not drawn),9.7%,28.7%,2.24µM*,-2.5%,?,9.7,
c1ccc(C(c2nnnn2Cc2ccco2)N2CCN(c3nc4ccccc4s3)CC2)cc1 (stereo not drawn),13.2%,?,12.6µM*,18.9%,/,-19.4,
CC(N=Cc1c(O)[nH]c(=O)[nH]c1=O)c1ccccc1 (stereo not drawn),-7.5%,-19.6%,10µM*,0.2%,?,-0.3,
C[C@@H]1CN([C@@H](C)CO)C(=O)CCCn2nncc2CO[C@@H]1CN(C)C(=O)Nc1cccc(C(F)(F)F)c1,/,/,/,16.8%,/,/,
O=C1NC(=S)S/C1=C/c1ccc(N2CCOCC2)o1,-7.8%,8.6%,7.94µM*,?,28.0%,2.0,
COc1ccc(NC(=S)NCCC(c2ccccc2)c2ccccc2)c(OC)c1,-1.7%,?,11.2µM*,7.4%,?,?,
O=C(Cc1ccccc1)NCCN1CCCC1,3.2%,0.6%,2.82µM*,4.5%,-10.7%,-0.8,
CCN1CCN(Cc2c(O)ccc3c2O/C(=C\C=C\c2ccccc2)C3=O)CC1,-3.1%,1.65µM*,10µM*,2.4%,?,-35.5,
O=c1ccc(-c2nc3ccccc3n2C(CCc2ccccc2)c2nc3ccccc3[nH]2)c[nH]1 (stereo not drawn),/,/,/,0.0%,/,/,
O=P(c1ccccc1)(c1ccccc1)C(O)c1cccs1 (stereo not drawn),/,/,/,-4.4%,/,/,
Nc1c(C(=O)NCc2ccco2)sc2nc(N3CCOCC3)c3c(c12)CCCC3,-0.2%,9.28µM*,25.1µM*,-13.7%,?,-0.5,
COc1cc(C(=O)N/N=C/c2sc(N3CCOCC3)nc2-c2ccccc2)cc(OC)c1OC,3.8%,18.2%,/,-9.0%,-1.5%,/,
CN(CC(=O)Nc1ccccc1Cl)C(=O)COC(=O)c1nc(Cl)c(Cl)c(Cl)c1Cl,-4.3%,-4.5%,-35.0%,-2.6%,0.0%,/,
CCOC(=O)c1cn(CC)c2cc(N3CCCCC3)c(F)cc2c1=O,/,/,-13.1%,-3.1%,/,/,
Cc1ccc(F)c([C@H]2[C@H]3C=CC[C@@H](C)[C@@H]3C(=O)N2Cc2ccccc2)c1,-16.1%,?,?,-7.0%,?,?,Flu PR8 replic=9
CN1CCC(NC(=O)Nc2cccc(C(F)(F)F)c2)CC1,0.3%,10.0%,0.1%,15.2%,491.7%,/,
O=C(Nc1ccc2c(c1)OCCO2)C(=O)NC1CC1,0.0%,196.0%,0.3%,-4.4%,4.9%,/,

# Source: PubChem (National Center for Advancing Translational Sciences (NCATS))
